Screens from PubChem.
Shown are actives, neighbours in structure and some others; about 4% of the full set was active somewhere.
Beta apoptosis = blocks beta cell apoptosis; INS-1E cytokine-induced death, ATP luminescence, 48 h; percent of positive-control rescue, neutral wells zero; protection from apoptosis, % (no concentration beside the values); hit rate 0.8% among 300,000; AID 435005;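 active means Every replicate reaches about 75%, or at least half do and their mean reaches it too, limit read from the data; inconclusive means At least half of replicates reach the limit but their mean does not; inactive means Under half of replicates reach the limit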;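 further: 0% = cytokine-treated negative control wells and 100% = positive control rescue; higher means more ATP so stronger rescue from cytokine killing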
Gli-Sufu block = blocks Gli-Sufu signaling in a luciferase reporter; Sufu-KO-LIGHT fibroblasts, Gli luciferase reporter luminescence; inhibition, % at 5 µM; hit rate 0.74% among 340,000;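 active means inhibition above about 55%, limit read from the data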;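 further: 0% = DMSO-treated cells and 100% = wells with medium but no cells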
CSC inhib = blocks cancer stem cells | cancer stem cell-like cells viability, luminescence | inhibition, % at 7.5 µM | hit rate 1.1% among 300,000; in the data active means inhibition above about 75%; inconclusive means no clear call, values can overlap the other calls; tested in HMLE shEcad cells
PAX8 reporter = inhibitors of PAX8 transcriptional activity in RMG-I cells. AID 652154. RMG-I TPO-luciferase reporter, SteadyGlo, 24 h. hit rate 1.2% among 360,000. inhibition, % at 12.6 µM;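 active means mean replicate inhibition at least 60% with every replicate also reaching 60%; inconclusive means only one of the two criteria is met; inactive means mean below 60% and not all replicates reaching 60%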;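 further: luciferase light reporting Pax8 driven TPO promoter activity; plate controls were median of neutral control wells for no effect and mitoxantrone controls for full effect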
Mdm2 MdmX PPI = disrupts the human Mdm2-MdmX interaction; inhibition, % at 8 µM; O15151+Q00987; hit rate 3% among 330,000; SaOS-2 split-luciferase Mdm2/MdmX complementation, luminescence;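 active means inhibition of at least 50% at 8 µM in the primary screen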
Target sequence (O15151 whole entry, looked up): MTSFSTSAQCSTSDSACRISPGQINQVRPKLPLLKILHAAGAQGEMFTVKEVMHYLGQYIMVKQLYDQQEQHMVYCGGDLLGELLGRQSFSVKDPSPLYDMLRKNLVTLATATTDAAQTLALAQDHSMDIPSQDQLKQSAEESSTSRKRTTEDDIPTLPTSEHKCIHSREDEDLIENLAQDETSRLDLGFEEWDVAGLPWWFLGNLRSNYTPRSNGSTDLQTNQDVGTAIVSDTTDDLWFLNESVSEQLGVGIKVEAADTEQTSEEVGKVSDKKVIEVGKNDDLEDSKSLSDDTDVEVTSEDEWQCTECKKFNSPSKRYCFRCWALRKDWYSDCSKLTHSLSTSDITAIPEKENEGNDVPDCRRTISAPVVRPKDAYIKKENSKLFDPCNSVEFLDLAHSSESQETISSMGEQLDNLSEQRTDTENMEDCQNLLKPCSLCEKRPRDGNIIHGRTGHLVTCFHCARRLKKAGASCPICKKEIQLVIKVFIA
Target sequence (Q00987 whole entry, looked up): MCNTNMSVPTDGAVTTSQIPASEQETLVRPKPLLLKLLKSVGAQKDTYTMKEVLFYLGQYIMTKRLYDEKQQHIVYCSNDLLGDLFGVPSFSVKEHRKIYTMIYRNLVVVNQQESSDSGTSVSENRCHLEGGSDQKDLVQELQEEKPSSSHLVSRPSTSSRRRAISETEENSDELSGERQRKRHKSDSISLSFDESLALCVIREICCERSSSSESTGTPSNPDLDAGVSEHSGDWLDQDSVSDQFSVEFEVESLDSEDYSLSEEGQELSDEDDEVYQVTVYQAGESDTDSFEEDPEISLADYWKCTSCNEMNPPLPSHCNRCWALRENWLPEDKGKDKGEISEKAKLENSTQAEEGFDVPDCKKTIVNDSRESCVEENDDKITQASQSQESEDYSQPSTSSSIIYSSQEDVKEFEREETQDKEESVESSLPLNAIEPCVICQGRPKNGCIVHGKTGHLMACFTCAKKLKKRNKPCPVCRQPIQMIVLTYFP
Shn3 3UTR inh = reduces Shn3 3'UTR luciferase signal in osteoblasts; Clone20 osteoblast Shn3 3'UTR firefly luciferase, 24 h; inhibition, % at 12.5 µM; hit rate 0.52% among 360,000;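 active means mean inhibition of at least 75% with every replicate also reaching 75%; inconclusive means mean inhibition at least 75% but some replicate below; inactive means mean inhibition below 75%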;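 further: 0% = median of neutral control wells and 100% = pilot-screen positive control compound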
Mdm2 MdmX conf = confirmation of human Mdm2/MdmX interaction inhibitors. shares compounds with Mdm2 MdmX PPI. hit rate 55% among 10,000. inhibition, % at 8 µM. Mdm2-MdmX binding, luminescent assay. AID 489028; in the data active means inhibition above about 40%
Full FLuc ctr = full-length luciferase inhibition in Mdm2/MdmX counter-screen; shares compounds with Mdm2 MdmX PPI; SaOS-2 full-length luciferase counterscreen, luminescence; inhibition, % at 8 µM; hit rate 77% among 6,200; AID 504607;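 active means mean inhibition at 8 µM reaching about 37%, which flags the compound as non-specific, limit read from the data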;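 further: p53-null SaOS-2 cells with luciferase driven by a doxycycline-inducible promoter; compound on cells about two nights before reading with doxycycline added after day one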
The depositor's hits bear a star; ? = inconclusive; nt = not tested or not shown; + = active, no number.

SMILES | Beta apoptosis | Gli-Sufu block | CSC inhib | PAX8 reporter | Mdm2 MdmX PPI | Shn3 3UTR inh | Mdm2 MdmX conf | Full FLuc ctr
COC(=O)/C(=C\c1ccc(O)cc1)c1nc2ccccc2[nH]1 | -9 | 4 | -14 | -37 | -8 | -63 | nt | nt
O=C(Nc1ccc(C(F)(F)F)cc1)N[C@H]1C=C[C@H](CC(=O)N2CCCCC2)O[C@H]1CO | nt | nt | nt | 7 | nt | nt | nt | nt
C=CCOc1c(Cl)cc(CNc2ccc(N(C)C)cc2)cc1OC | 26 | 46 | 53 | nt | 60* | -7 | 54* | 75*
N=c1c2c(-c3ccccc3)c(-c3ccccc3)n(Cc3ccco3)c2ncn1CCCN1CCOCC1 | ? | 10 | 32 | ? | 100* | 20 | 88* | 56*
O=C(Nc1ccc(Cl)cc1)N[C@@H]1CC[C@H](CCn2cc(Cc3ccccc3)nn2)O[C@@H]1CO | nt | nt | nt | 2 | nt | nt | nt | nt
Fc1ccc(-c2nnc(NC3=NCCCCC3)o2)cc1 | 14 | 8 | 19 | nt | 54* | 58 | 50* | 55*
O=C(COc1ccc([N+](=O)[O-])cc1)Nc1nc(-c2ccccn2)cs1 | nt | -2 | 55 | 26 | 76* | 27 | 81* | 36
COc1ccc(CCNc2ccncn2)cc1 | 15 | 36 | -20 | nt | 16 | 57 | nt | nt
O=C(Cc1ccccc1)Nc1ccc(-c2nnc(-c3ccco3)o2)cc1 | 2 | -19 | -6 | nt | -4 | -15 | nt | nt
COc1ccc(NC(=O)C(=O)N/N=C\c2ccc(CNC(=O)C(=O)Nc3ccc(C)c(C)c3)o2)c(OC)c1 | nt | 11 | nt | nt | 92* | nt | 46* | 95*
Cc1ncc(CO)c2c1Oc1nc(-c3ccccc3)nc(SCC(=O)N3CCCCC3)c1C2 | 11 | -4 | -13 | 38 | 63* | 7 | 38 | 53*
Fc1cccc(F)c1/C=N/NC(=S)Nc1cccnc1 | nt | 3 | -11 | -30 | 7 | -1 | nt | nt
COc1ccc(/C=C/c2cc(-c3ccc(C)cc3)o[n+]2C)cc1 | 116* | 87* | 92* | nt | 74* | 83* | 96* | 51*
Cc1ccc(C)c(OCCn2cc(/C=C(\C#N)C(=O)NCc3cccs3)c3ccccc32)c1 | 8 | 7 | 27 | nt | -2 | 36 | nt | nt
O=c1ccc2ccc(Oc3ccc([N+](=O)[O-])cc3[N+](=O)[O-])cc2o1 | 1 | nt | 59 | nt | 58* | nt | 60* | 72*
COc1cccc(C(=O)Nc2ccc(N3CCN(C(=O)c4cccs4)CC3)cc2)c1 | 7 | -10 | 12 | 47 | 61* | 35 | 57* | 60*
CC(=O)c1ccc(N2CCN(c3ccccc3O)CC2)c([N+](=O)[O-])c1 | 0 | 46 | 6 | -23 | 2 | 78 | nt | nt
O=C(Cc1ccncc1)NCC[C@@H]1CC[C@@H](NC(=O)Nc2cccc(F)c2)[C@@H](CO)O1 | nt | nt | nt | 12 | nt | nt | nt | nt
COc1cc2c(c(OC)c1OC)-c1ccc(OC)c(=O)cc1[C@@H](NC(C)=O)CC2 | 38 | 52 | 49 | 96* | 73* | -1 | 41* | 98*
C/C1=C\CCC2C(/C=C(\C)CC1)OC(=O)C2CN1CCCCC1 (stereo not drawn) | -12 | 4 | 16 | 68* | 60* | -12 | 35 | nt
COc1cc(OC)cc(C(=O)NC(=S)NNC(=O)c2cnccn2)c1 | 85* | 3 | 106* | 31 | 60* | 78 | 34 | nt
COc1cc(NC(=O)c2cccs2)c(C(=O)OCC(=O)NCc2ccccc2)cc1OC | 41 | 6 | 52 | nt | 58* | -2 | 16 | nt
CC1(C)Cc2c(sc(NC(=O)COc3cccc4ccccc34)c2C#N)C(C)(C)N1 | 10 | 2 | 14 | 11 | 98* | 14 | 100* | 51*
CO[C@@H]1CN(C)C(=O)c2ccc(NC(=O)c3cc(C)on3)cc2OC[C@@H](C)N(CC2CC2)C[C@@H]1C | nt | nt | nt | -11 | nt | nt | nt | nt
C[C@@H]1CCCCO[C@H](CN(C)C(=O)c2ccccc2)[C@H](C)CN([C@@H](C)CO)C(=O)c2cc(NC(=O)CCCCCC(=O)Nc3ccccc3N)ccc2O1 | nt | nt | nt | 1 | nt | nt | nt | nt
SMILES | Beta apoptosis | Gli-Sufu block | CSC inhib | PAX8 reporter | Mdm2 MdmX PPI | Shn3 3UTR inh | Mdm2 MdmX conf | Full FLuc ctr
Cc1ccc(S(=O)(=O)Nc2ccc3c(c2)C(=O)N([C@@H](C)CO)C[C@H](C)[C@@H](CN(C)S(=O)(=O)c2c(C)noc2C)OCCCC[C@H](C)O3)cc1 | nt | nt | nt | 18 | nt | nt | nt | nt
O=C(Nc1ccccc1N1CCOCC1)c1ccc([N+](=O)[O-])o1 | 53 | -9 | 20 | 51 | 25 | -12 | nt | nt
COc1ccc(-c2nc(NC(=O)c3ccccc3)sc2-c2ccc([N+](=O)[O-])cc2)cc1 | 3 | 3 | 27 | 28 | 64* | 11 | 10 | nt
C[C@@H]1CN([C@@H](C)CO)C(=O)c2cc(NC(=O)C3CCCCC3)ccc2O[C@H]1CN(C)C(=O)NC1CCCCC1 | nt | nt | nt | -18 | nt | nt | nt | nt
C/C=C\C(=O)Nc1cccc(C2=NOC3(C2)C[C@@H](C(N)=O)N(C(=O)CC(c2ccccc2)c2ccccc2)C3)c1 (stereo partly drawn) | 0 | -22 | -3 | 5 | -2 | -96 | nt | nt
C[C@H](CO)N1C[C@H](C)[C@@H](CN(C)C(=O)Nc2ccc3c(c2)OCO3)Oc2ccc(NC(=O)Cn3cnnn3)cc2CC1=O | nt | nt | nt | -22 | nt | nt | nt | nt
CCCC(=O)Nc1ccc2c(c1)OC[C@H](C)N(Cc1ccc(F)cc1)C[C@H](C)[C@@H](OC)CN(C)C2=O | nt | nt | nt | 13 | nt | nt | nt | nt
CCN(CC)S(=O)(=O)c1ccc(Cl)c(NC(=S)NC(=O)C2CCCC2)c1 | 15 | 15 | 8 | 36 | 50* | 72 | 15 | nt
CN1CCN(CCCNC(=O)c2ccc3c(Cl)c4c(nc3c2)CCCC4)CC1 | -1 | 23 | -18 | 1 | 76* | -29 | 42* | 58*
Cc1ccc(C)c(C(=O)O/N=C(\N)c2ccc(Br)cc2)c1 | -5 | -18 | 0 | -64 | 57* | -67 | 54* | 104*
Cc1cc(C)cc(NC2=NC3(CCCCC3)N=C(N)N2)c1 | -1 | -4 | 53 | nt | 59* | 12 | 53* | 73*
CC(=O)N1CC2(C1)[C@@H](c1ccc(-c3ccccc3C)cc1)[C@@H](CO)N2C(C)=O | nt | nt | nt | -6 | nt | nt | nt | nt
CCOc1ccc(Br)cc1C1C(C(=O)OC)=C(N)Oc2cc(N(C)C)ccc21 (stereo not drawn) | 2 | 0 | 56 | nt | 80* | 13 | 55* | 55*
COc1ccc(S(=O)(=O)N2CC[C@@H]3[C@H](CO)Nc4ccc(-c5ccc(C#N)cc5)cc4[C@@H]32)cc1 | nt | nt | nt | 51 | nt | nt | nt | nt
C[C@@H]1CN([C@@H](C)CO)C(=O)Cc2cc(NS(=O)(=O)c3ccccc3)ccc2O[C@@H]1CN(C)Cc1ccc(C(F)(F)F)cc1 | nt | nt | nt | -2 | nt | nt | nt | nt
NC(=S)n1[nH]c(-c2ccc([N+](=O)[O-])cc2)c(N=Nc2cccc(Cl)c2)c1=O | nt | 62* | nt | -4 | 97* | 64 | 91* | 40*
